This is a sample that favours compounds with a hit; in the whole collection about 5.2% have one here.
Sfp inh – inhibitors of Bacillus subtilis Sfp phosphopantetheinyl transferase. Q9F4F7. Biochemical Sfp PPTase activity, qHTS. Potency, µM, for inactives: largest response in the series, negative = inhibition, usual class: inhibitors. 310,000 compounds, 3.5% hits. AID 1490;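 also: the enzyme is Sfp with the accession as filed and its product quenches rhodamine fluorescence; potency is read from the fitted curve at half-maximal effect; 0% = enzyme reaction without inhibitor and -100% = no enzyme wells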
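Fluorescence-quenching assay: 15 nM Sfp-PPTase preincubated 15 min at room temperature with compound, then 5 uM rhodamine-CoA and 12.5 uM BHQ-2-labelled YbbR peptide added. Fluorescence (ex 525/em 598 nm) read at start and after 30 min; difference gives rate.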
VDR inh – blocks the human vitamin D receptor. P11473. VDR-SRC2-3 peptide fluorescence polarization, 2 h. Potency, µM, for the others: max response, negative = inhibition, actives largely listed as inhibitors. 400,000 compounds, 0.93% hits; also: potency is read from the fitted curve at half-maximal effect; % is scaled to controls: 0 for no effect and ±100 for the full control effect
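Fluorescence polarization assay of small-molecule disruption of VDR binding to coregulator peptide SRC2-3. Compounds and controls pin-transferred, then read after 2 h incubation at ambient room temperature.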
TrxR1 inh – rat TrxR1 inhibition; O89049; recombinant rTrxR1, NADPH fluorescence consumption, selenite substrate; Potency, µM (doses to about 114 µM), inactives show at the top dose activity change, negative = inhibition, most hits filed as inhibitors; 390,000 compounds, 1% hits; also: potency is read from the fitted curve at half-maximal effect; % is scaled to controls: 0 for no effect and ±100 for the full control effect; nearly all actives have a fitted effect of over 65% in size
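Rat TrxR1 (90 nM in the dispensed reagent) was pre-reduced with 400 uM NADPH for 5 min at room temperature, then incubated with compound for 15 min. After 400 uM selenite was added, NADPH fluorescence (Ex 340/Em 450 nm) was followed for 8 min.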
TrxR1 substrate – is turned over as a substrate by rat TrxR1; 390,000 compounds, 0.01% hits; Potency, µM (titrated, usually from 114 µM), inactives show at the highest dose activity change, negative = substrate turnover; O89049; purified TrxR1 substrate turnover, NADPH consumption readout; AID 588456; also: potency is read from the fitted curve at half-maximal effect; % is scaled to controls: 0 for no effect and ±100 for the full control effect; nearly all actives have a fitted effect of over 50% in size
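Rat TrxR1, dispensed at 90 nM, was prereduced with 400 uM NADPH (final) for 5 min at ~22 deg C, then incubated with compound 15 min before 400 uM selenite. A first-read NADPH fluorescence drop versus no-compound background flagged substrates.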
IDH1 R132H inh – human IDH1 R132H inhibition; 390,000 compounds, 0.093% hits; AID 602179; O75874; IDH1-R132H enzyme, NADPH consumption, diaphorase/resazurin fluorescence; Potency, µM (top dose mostly 76.6 µM), inactives show at the top dose activity change, negative = inhibition, usual class: inhibitors; also: potency is read from the fitted curve at half-maximal effect; % is scaled to controls: 0 for no effect and ±100 for the full control effect; nearly all actives have a fitted effect of over 65% in size
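IDH1-R132H (0.5 ug/mL dispensed) in pH 7.5 Tris buffer was preincubated 30 min with compound, then given a substrate mix of 0.016 mM NADPH and 2 mM alpha-KG for 80 min at room temperature; remaining NADPH was read by diaphorase/resazurin fluorescence.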
PLK1 PBD block – blocks phosphopeptide binding to human PLK1 polo-box domain | 360,000 compounds, 2.8% hits | AID 720504 | Plk1 PBD binding of FITC phosphopeptide, fluorescence polarization | P53350 | Potency, µM, for the others: max response, negative = inhibition, usual class: inhibitors; also: potency is read from the fitted curve at half-maximal effect; series mostly up to about 57 µM; % is scaled to controls: 0 for no effect and ±100 for the full control effect; nearly all actives have a fitted effect of over 65% in size
Target sequence (P53350 whole entry, looked up, the tested form may be a part): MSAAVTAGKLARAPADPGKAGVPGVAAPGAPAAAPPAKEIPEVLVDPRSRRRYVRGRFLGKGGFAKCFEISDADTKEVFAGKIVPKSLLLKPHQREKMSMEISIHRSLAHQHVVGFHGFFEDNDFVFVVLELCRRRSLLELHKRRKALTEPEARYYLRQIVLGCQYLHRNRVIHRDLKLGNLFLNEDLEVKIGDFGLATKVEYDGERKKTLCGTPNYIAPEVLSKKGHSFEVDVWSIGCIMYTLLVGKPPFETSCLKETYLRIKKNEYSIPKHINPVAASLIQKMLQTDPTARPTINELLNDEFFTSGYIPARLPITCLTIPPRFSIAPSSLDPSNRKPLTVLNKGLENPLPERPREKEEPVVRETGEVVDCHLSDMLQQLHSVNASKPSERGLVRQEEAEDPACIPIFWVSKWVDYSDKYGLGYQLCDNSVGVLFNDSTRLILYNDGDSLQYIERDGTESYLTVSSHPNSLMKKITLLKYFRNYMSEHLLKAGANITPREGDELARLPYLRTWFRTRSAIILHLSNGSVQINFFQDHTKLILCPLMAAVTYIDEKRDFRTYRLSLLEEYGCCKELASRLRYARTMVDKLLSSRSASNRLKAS
IDH1 autofl – interferes with resorufin fluorescence in IDH1 counter-screen; 750 tested, under 10 active; Resorufin detection reagent fluorescence interference, cell-free; inhibition of signal, % at 51.2 µM; shares compounds with IDH1 R132H inh;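 also: 0% = wells with normal resorufin and full inhibition = wells lacking resorufin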
IDH1 WT – selectivity of mutant IDH1 inhibitors: human wild-type IDH1 | Potency, µM (series often up to 115 µM), for inactives: at the top dose activity change, negative = inhibition, most hits filed as inhibitors | WT IDH1 enzyme, NADPH diaphorase/resazurin fluorescence | shares compounds with IDH1 R132H inh | 750 compounds, 9% hits;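 also: potency is read from the fitted curve at half-maximal effect; 0% = full WT IDH1 enzyme control and full inhibition = no enzyme wells; nearly all actives have a fitted effect of over 55% in size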
IDH1 R132H conf – inhibits human mutant IDH1 enzyme in cherrypick confirmation. shares compounds with IDH1 R132H inh. IDH1 R132H enzyme, NADPH diaphorase/resazurin fluorescence. Potency, µM (series often up to 76.6 µM), without a hit: at the top dose activity change, negative = inhibition, usual class: inhibitors. 750 compounds, 83% hits; also: potency is read from the fitted curve at half-maximal effect; nearly all actives have a fitted effect of over 50% in size
Numbers without * were called inactive; ? = inconclusive; . = no result given; [ ] = dose if it differs, or a comment. Calls follow the shape of the dose curve; as a rule, active = well fitted curve in the direction sought with a large enough effect; inconclusive = small, poorly fitted or top-dose-only effect, or another doubt; inactive = no such curve, though single readings can be large; an effect the other way counts as inactive or inconclusive.

SMILES	Sfp inh	VDR inh	TrxR1 inh	TrxR1 substrate	IDH1 R132H inh	PLK1 PBD block	IDH1 autofl	IDH1 WT	IDH1 R132H conf
CCOC(=O)C1=C(C)OC2(O)c3ccccc3C(=O)C12O (stereo not drawn)	-11%	5µM*	24%	3%	?	-20%	3	24%	?
Cc1cccc(NC(=O)COc2ccc(/C=C\c3[nH]c(=O)[nH]c(=O)c3[N+](=O)[O-])cc2)c1	50µM*	?	-15%[57.1 µM]	-5%[57.1 µM]	52µM*	?	11	?	32µM*
COc1cccc(C(C(=O)NC2CCCCC2)N(C(=O)c2cccs2)c2ccc3c(c2)OCO3)c1 (stereo not drawn)	8%	18%	1%	-7%	?	-16%	-1	-5%	-23%
O=c1cc(CO)oc(C(Nc2ccccn2)c2ccc(C(F)(F)F)cc2)c1O (stereo not drawn)	?	?	-18%	-9%	-2%	?	.	.	.
CCCCCc1ccc(-c2ccc(Br)cc2)nc1	.	-23%	2%	-6%	-12%	.	.	.	.
COc1ccccc1/C=C/c1nc2ccccc2[nH]1	.	.	7%	26%	.	.	.	.	.
Cc1ccc(-n2nc3cc(C)c(N)cc3n2)cc1	-18%	?	1%	79%	3%	-16%	.	.	.
CCOc1cc(CNC(=O)c2ccc3c(c2)N(C)C(=O)C2CCCCN32)cc(OCC)c1OCC (stereo not drawn)	.	10%	12%[57.1 µM]	2%[57.1 µM]	10%	.	.	.	.
Nc1cc(=O)[nH]c(=S)n1-c1ccccc1	?	3%	-13%[57.1 µM]	-2%[57.1 µM]	-5%	-16%	.	.	.
Cc1ccc2oc(-c3ccccc3C(=O)O)cc(=O)c2c1	-5%	-9%	-13%	7%[57.1 µM]	4%	-12%	.	.	.
COc1cccc(/C=C/c2nc(C#N)c(N3CCCCCC3)o2)c1	.	10%	81%	351%	-5%	.	.	.	.
CCn1c(=O)c(=O)[nH]c2cc(C(=O)NCC3CCCCC3)ccc21	2%	-19%	-15%	1%	0%	2%	.	.	.
Cc1cc(NC(=O)CCC(=O)N(c2cccc(F)c2)C(C(=O)NC2CCCC2)c2ccccc2)no1 (stereo not drawn)	16%	-4%	23%	4%	46µM*	-14%	0	-10%	16µM*
C=C1CCN(C(CC(C)C)C(=O)NCc2ccc(Cl)c(Cl)c2)S(=O)(=O)c2ccccc21 (stereo not drawn)	11%	-6%	6%	-9%	.	.	.	.	.
CCCC(=O)C1=C(c2cccc(OC)c2)N(C(=O)CCC)n2c(C)nnc2S1	.	3%	12%[57.1 µM]	6%[57.1 µM]	45µM*	.	-7	170%	45µM*
CC(C)(C)n1nnnc1C(c1cccs1)N(Cc1cccnc1)Cc1ccccc1Cl (stereo not drawn)	-21%	-27%	-6%	-9%	?	-7%	3	1%	20µM*
CCC1(c2ccc(F)cc2)NC(=O)N(CC(=O)Nc2ccccc2Cl)C1=O (stereo not drawn)	-6%	-11%	12%	2%	5%	-1%	.	.	.
CCOC(=O)c1ccccc1NC(=O)c1cn(CC(C)C)c(=O)c2cc(OC)c(OC)cc12	.	-2%	14%	9%[2.29 µM]	45µM*	.	-7	1%	14µM*
CCCCCCCCCCCCCCCCCCc1ccc(C(=O)/C=C/C(=O)O)cc1	-3%	?	.	.	.	.	.	.	.
COc1ccc(-n2nc(C(=O)Nc3ccc(C)cn3)c3c4ccccc4n(C)c3c2=O)cc1	.	-15%	17%	0%	.	.	.	.	.
COc1cccc(C2=NOC(C(=O)Nc3cc(OC)c(OC)c(OC)c3)C2)c1 (stereo not drawn)	3%	4%	15%	4%	-1%	-2%	.	.	.
COc1ccc(CN(C)C(=O)c2ccc3c(=O)n4c(nc3c2)CCC4)c(OC)c1	.	-5%	10%	2%	-1%	-3%	.	.	.
CCCCN(C(=O)C(C)(C)Oc1ccc(Cl)cc1)c1c(N)n(CCC)c(=O)[nH]c1=O	.	4%	13%	4%	-4%	4%	.	.	.
CC(=O)Nc1cccc(-n2cc3c(c2-c2ccccc2Cl)c(=O)n(C)c(=O)n3C)c1	.	-1%	20%	40%	?	.	0	0%	40µM*
CCOC(=O)c1c(S(=O)(=O)N2CCC(C(=O)NCc3cccc(C)c3)CC2)c(C)n(C)c1C	.	7%	10%[57.1 µM]	-2%[57.1 µM]	-4%	.	.	.	.
SMILES	Sfp inh	VDR inh	TrxR1 inh	TrxR1 substrate	IDH1 R132H inh	PLK1 PBD block	IDH1 autofl	IDH1 WT	IDH1 R132H conf
Cc1cccc(N(C(=O)c2snc(C(N)=O)c2N)C(C(=O)NC2CCCC2)c2ccco2)c1 (stereo not drawn)	3%	-6%	0%	6%	?	4%	-11	-1%	35µM*
CCN(CC)S(=O)(=O)c1cc(NC(=O)CNc2cccc(S(=O)(=O)N3CCOCC3)c2)ccc1C	.	6%	-6%	-3%	?	-11%	1	-2%	28µM*
CCCn1c(SCC#N)nc2c(c1=O)C1(CCCC1)Cc1ccccc1-2	-5%	-5%	15%[57.1 µM]	-7%	0%	-13%	.	.	.
NNc1nnnc2c1sc1nc(N3CCOCC3)c3c(c12)CCCC3	9%	-27%	-19%	0%	52µM*	2%	-2	-15%	?
C=CCSc1nnc(NC(=O)C2CC(=O)N(c3ccc4c(c3)OCCO4)C2)s1 (stereo not drawn)	.	12%	18%	2%	-2%	-25%	.	.	.
O=S(=O)(Nc1cccnc1)c1cccnc1	.	18%	-3%[2.29 µM]	-5%[2.29 µM]	-3%	-14%	.	.	.
CCCCOc1ccc(/C=N/NC(=S)Nc2cccc(C)c2C)cc1	4%	4%	-13%	-14%	?	-4%	2	-1%	11µM*

Screening data deposited in PubChem BioAssay by National Center for Advancing Translational Sciences (NCATS).
